Measured values as given in PubChem BioAssay (Tox21).
Records with an inconclusive call do not appear. Active and inactive are the calls of the source. The call rests on the fitted dose curve; in most records, active means well fitted curve in the direction sought with a large enough effect in the repeat runs; inconclusive means weak or mixed curves; inactive means no such curve, though single readings can be large; an effect the other way counts as inactive or inconclusive.

Key:
[1] = A CellTox Green Cytotoxicity Assay to monitor cytotoxicity in HEK293 cells - 40 hour (AID 1224871); further: nearly all actives have a fitted effect of over 45% in size; further: potency means the concentration at half of the fitted maximal effect
In short: (§1)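 Cytotoxicity was tracked continuously in HEK293 cells by a DNA-binding dye excluded from viable cells. Compounds were transferred in DMSO 5 h after seeding; fluorescence was recorded at intervals up to 40 h.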

[2] = qHTS RealTime-Glo MT Cell Viability Assay in HepG2 cells - 8 hour (AID 1224873); further: nearly all actives have a fitted effect of over 55% in size
In short: (§2)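 HepG2 cells (600/well) mixed with RealTime-Glo MT reagent, settled 5 h at 37 C/5% CO2 before compound addition. Nonlytic NanoLuc luminescence from viable-cell prosubstrate reduction read repeatedly during 40 h treatment at 37 C.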

[3] = A CellTox Green Cytotoxicity Assay to monitor cytotoxicity in HEK293 cells - 24 hour (AID 1224875); further: nearly all actives have a fitted effect of over 45% in size; further: potency means the concentration at half of the fitted maximal effect; on activity change: series mostly up to about 77 µM
In short: as §1

[4] = A CellTox Green Cytotoxicity Assay to monitor cytotoxicity in HepG2 cells - 16 hour (AID 1224876); further: nearly all actives have a fitted effect of over 45% in size; further: potency means the concentration at half of the fitted maximal effect
In short: (§3)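 Real-time, homogeneous cytotoxicity readout: dead-cell DNA staining by CellTox Green in HepG2 monolayers, fluorescence measured at timed intervals up to 40 h of continuous compound exposure.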

[5] = qHTS RealTime-Glo MT Cell Viability Assay in HepG2 cells - 32 hour (AID 1224877); further: nearly all actives have a fitted effect of over 55% in size
In short: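 Real-time, nonlytic viability: 600 HepG2 cells/well mixed with NanoLuc enzyme plus prosubstrate; 5 h settle, compound (DMSO) added by pintool; luminescence monitored over 40 h at 37 C.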

[6] = A CellTox Green Cytotoxicity Assay to monitor cytotoxicity in HepG2 cells - 24 hour (AID 1224878); further: nearly all actives have a fitted effect of over 45% in size; further: potency means the concentration at half of the fitted maximal effect
In short: as §3

[7] = qHTS RealTime-Glo MT Cell Viability Assay in HepG2 cells - 40 hour (AID 1224870); further: nearly all actives have a fitted effect of over 50% in size; further: potency means the concentration at half of the fitted maximal effect
In short: as §2

[8] = qHTS RealTime-Glo MT Cell Viability Assay in HEK293 cells - 16 hour (AID 1224872); further: nearly all actives have a fitted effect of over 50% in size; further: potency means the concentration at half of the fitted maximal effect
In short: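 Cells + reagent dispensed (600 cells/well, HEK293) → 5 h at 37 C/5% CO2 → 23 nL compound in DMSO pinned → 40 h at 37 C → luminescence read at 0, 8, 16, 24, 32, 40 h.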

[9] = qHTS RealTime-Glo MT Cell Viability Assay in HEK293 cells - 40 hour (AID 1224874); conditions: RealTime-Glo luminescence; max response: hits give low values; further: nearly all actives have a fitted effect of over 50% in size; further: potency means the concentration at half of the fitted maximal effect
In short: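 Nonlytic bioluminescent viability monitoring. HEK293 at 600 cells/well with reagent; 5 h settle; compound transfer by pintool; plates held at 37 C and read at set time points.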

[10] = A CellTox Green Cytotoxicity Assay to monitor cytotoxicity in HepG2 cells - 40 hour (AID 1224879); further: nearly all actives have a fitted effect of over 40% in size; further: potency means the concentration at half of the fitted maximal effect
In short: as §3
On the % scale 0 is the no-effect control and ±100 the full control effect.

C1CCCCCCCCCCC1
inactive: cytotoxicity increase [1] -40.6% [at 15.8 µM] | viability change, negative = cytotoxic [2] -9.68% [at 15.8 µM] | activity change [3] -35.9% [at 15.8 µM, hits give high values] | cytotoxicity increase [4] -3.96% [at 15.8 µM] | activity change, negative = cytotoxic [5] 12% [at 15.8 µM] | cytotoxicity [6] -7.04% [at 15.8 µM]

NC(=O)c1ncn([C@@H]2O[C@H](CO)[C@@H](O)[C@H]2O)c1O
inactive: Potency [7] | Potency [8] | outcome [2] | max response [9] 9.45% | Potency [5]
active: Potency [3] 19 µM

Cc1ccc(Nc2ccc(O)c3c2C(=O)c2ccccc2C3=O)cc1
inactive: Potency [7] | Potency [1] | Potency [8] | outcome [2] | max response [9] 7.86% | Potency [3] | Potency [4] | Potency [5] | Potency [10]

NC(=O)Nc1nc2ccccc2[nH]1
inactive: Potency [7] | Potency [8] | outcome [2] | max response [9] -25.5% | Potency [4] | Potency [5]

Cc1onc(-c2ccccc2)c1-c1ccc(S(N)(=O)=O)cc1
inactive: Potency [7] | Potency [1] | outcome [2] | Potency [3] | Potency [4] | Potency [5] | Potency [6]

CCOC(=O)Cn1c(=O)sc2cccc(Cl)c21
inactive: Potency [7] | Potency [1] | Potency [8] | max response [9] -10.9% | Potency [3] | Potency [4] | Potency [5] | Potency [10]

CCCCCCCCCCCCCCCCCCOCC(O)CO (stereo not drawn)
inactive: Potency [7] | Potency [1] | Potency [8] | outcome [2] | max response [9] -20.9% | Potency [3] | Potency [5] | Potency [10]

c1ccc(CCCc2ccccn2)cc1
inactive: Potency [7] | Potency [8] | outcome [2] | max response [9] -0.97% | Potency [4] | Potency [5] | Potency [6] | Potency [10]

CN(C)C(=O)C(CCN1CCC(O)(c2ccc(Cl)cc2)CC1)(c1ccccc1)c1ccccc1
active: Potency [7] 23.9 µM | Potency [1] 26.8 µM | Potency [8] 8.49 µM | Potency [9] 10.7 µM | Potency [4] 10.7 µM | Potency [6] 15.1 µM | Potency [10] 23.9 µM
inactive: outcome [2]

CC(C)(C)C(=O)/C=C/c1ccc(Cl)cc1
inactive: Potency [7] | Potency [8] | outcome [2] | max response [9] -0.497% | Potency [3] | Potency [4] | Potency [5] | Potency [6] | Potency [10]

C/C=C1\C(=O)C[C@H]2[C@@H]3CCC4=CC(=O)CC[C@]4(C)[C@H]3CC[C@]12C
active: Potency [9] 21.4 µM
inactive: Potency [7] | outcome [2] | Potency [3] | Potency [4] | Potency [5] | Potency [6] | Potency [10]

COc1cccc(Br)c1
inactive: Potency [7] | Potency [1] | Potency [8] | outcome [2] | max response [9] -10% | Potency [3] | Potency [5]

CCN(CC)S(=O)(=O)c1ccc(C(=O)O)cc1
inactive: Potency [7] | outcome [2] | Potency [4] | Potency [5] | Potency [6] | Potency [10]

[O-][N+](=Nc1ccccc1)c1ccccc1
inactive: Potency [7] | Potency [8] | outcome [2] | max response [9] -1.34% | Potency [4] | Potency [5] | Potency [6] | Potency [10]

COc1ccc(COC=O)cc1
inactive: Potency [7] | Potency [1] | Potency [8] | outcome [2] | Potency [3] | Potency [4] | Potency [5] | Potency [6] | Potency [10]

CCCCc1ccc(N)cc1
inactive: Potency [7] | Potency [1] | Potency [8] | outcome [2] | Potency [3] | Potency [4] | Potency [5] | Potency [6]

COc1ccc(N=[N+]([O-])c2ccc(OC)cc2)cc1
inactive: Potency [7] | Potency [1] | Potency [8] | outcome [2] | Potency [3] | Potency [4] | Potency [5] | Potency [6] | Potency [10]

O=[N+]([O-])c1ccc(Oc2ccc([N+](=O)[O-])cc2)cc1
inactive: Potency [7] | Potency [1] | outcome [2] | Potency [3] | Potency [4] | Potency [5] | Potency [6] | Potency [10]
